Measured values taken from PubChem BioAssay.
For some assays here: Entries with a potency or affinity are not part of this list. Calls of active or inactive are those of the source. Unless noted, the rule behind the calls is not given here.

Assays:
[1] = antimalarial activity against Dd2 strain (AID 2302;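 active = growth inhibition above 50% at the single 2 µM test dose, taken to imply half-maximal potency below 2 µM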;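 note: 0% = DMSO untreated growth and 100% = chloroquine plus artemisinin killed control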); conditions: P. falciparum Dd2 in RBCs, LDH growth readout, 72 h; at 2 µM; stronger effect = higher value
[2] = human hepatoma cell viability loss – ATP luminescence, cytotoxicity control for P. falciparum antimalarial project, primary screen (AID 2303;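 active = inhibition above 50%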;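 note: 0% = DMSO wells and 100% = digitonin-killed cells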); conditions: HepG2 viability, 24-48 h, at 10 µM, stronger effect = higher value
[3] = target: L-lactate dehydrogenase (Plasmodium falciparum (isolate CDC / Honduras)) (UniProt Q27743); assay: PfLDH activity inhibition – cell lysate, 3D7 strain, counter-screen for P. falciparum growth inhibition project (AID 2304);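 note: 0% = vehicle and 100% = reference inhibitor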; conditions: P. falciparum 3D7 crude extract, LDH APAD/NBT absorbance; at 2 µM; stronger effect = higher value
Sequence of L-lactate dehydrogenase (Plasmodium falciparum (isolate CDC / Honduras)) (Q27743 whole entry, looked up): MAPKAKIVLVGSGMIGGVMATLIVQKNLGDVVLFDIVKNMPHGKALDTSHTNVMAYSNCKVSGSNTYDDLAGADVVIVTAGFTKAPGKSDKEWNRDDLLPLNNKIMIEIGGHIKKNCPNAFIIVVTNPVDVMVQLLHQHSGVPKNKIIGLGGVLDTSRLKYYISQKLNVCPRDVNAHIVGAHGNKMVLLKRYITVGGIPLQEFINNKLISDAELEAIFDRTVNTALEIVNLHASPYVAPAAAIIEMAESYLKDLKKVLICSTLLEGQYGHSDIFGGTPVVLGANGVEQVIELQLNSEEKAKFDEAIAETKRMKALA

[4] = inhibition of 3D7 malaria parasite growth – strain 3D7 (AID 2306);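 note: 0% = DMSO wells and 100% = chloroquine plus artemisinin control wells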; conditions: P. falciparum 3D7 erythrocytic growth, LDH absorbance, 72 h; at 2 µM; stronger effect = higher value
[5] = target: Calcium-dependent protein kinase 1 (Plasmodium falciparum (isolate 3D7)) (UniProt P62344); assay: PfCDPK1 kinase inhibitors, biochemical, TCAMS library (AID 1159585; cut-off not given, nearly all actives have IC50 up to about 0.98 µM;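 note: inhibitors leave more ATP so luminescence rises with inhibition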); conditions: recombinant PfCDPK1, Kinase-Glo ATP depletion luminescence
Sequence of Calcium-dependent protein kinase 1 (Plasmodium falciparum (isolate 3D7)) (P62344 whole entry, looked up): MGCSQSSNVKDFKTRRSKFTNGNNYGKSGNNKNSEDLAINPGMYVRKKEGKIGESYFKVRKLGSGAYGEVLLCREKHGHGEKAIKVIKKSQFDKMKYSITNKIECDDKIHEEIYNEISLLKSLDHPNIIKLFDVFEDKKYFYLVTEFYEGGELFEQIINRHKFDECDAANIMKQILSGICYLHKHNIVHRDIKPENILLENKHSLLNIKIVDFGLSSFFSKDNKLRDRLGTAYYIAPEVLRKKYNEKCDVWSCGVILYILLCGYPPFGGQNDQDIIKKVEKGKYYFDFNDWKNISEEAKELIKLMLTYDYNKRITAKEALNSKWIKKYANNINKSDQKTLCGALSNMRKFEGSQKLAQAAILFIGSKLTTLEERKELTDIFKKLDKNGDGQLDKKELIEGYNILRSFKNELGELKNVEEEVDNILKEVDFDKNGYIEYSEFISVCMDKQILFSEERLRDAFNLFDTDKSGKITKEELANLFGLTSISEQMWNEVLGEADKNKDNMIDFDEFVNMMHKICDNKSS

[6] = target: Plasmodium falciparum protein kinase 6 (PK6, PF3D7_1337100) (UniProt Q8IDW1); assay: PfPK6 kinase inhibitors, biochemical, TCAMS library (AID 1159586); conditions: recombinant PfPK6, Kinase-Glo ATP depletion luminescence
Sequence of Plasmodium falciparum protein kinase 6 (PK6, PF3D7_1337100) (Q8IDW1 1-305): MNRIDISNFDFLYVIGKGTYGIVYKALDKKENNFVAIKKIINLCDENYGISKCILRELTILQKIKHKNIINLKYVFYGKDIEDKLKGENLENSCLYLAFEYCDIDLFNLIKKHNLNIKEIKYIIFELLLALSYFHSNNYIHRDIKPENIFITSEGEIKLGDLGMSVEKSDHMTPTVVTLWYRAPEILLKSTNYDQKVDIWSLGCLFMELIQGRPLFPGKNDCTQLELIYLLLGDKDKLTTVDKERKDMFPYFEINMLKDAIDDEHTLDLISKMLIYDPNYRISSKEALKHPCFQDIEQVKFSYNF

[7] = target: Protein kinase 7 (PK7), Plasmodium falciparum 3D7 (PF3D7_0213400) (UniProt Q7YTF7); assay: inhibition of Plasmodium PK7 catalytic activity – biochemical, TCAMS antimalarial set, Kinase-Glo luminescence (AID 1159587); conditions: recombinant PfPK7, Kinase-Glo ATP depletion luminescence
Sequence of Protein kinase 7 (PK7), Plasmodium falciparum 3D7 (PF3D7_0213400) (Q7YTF7 1-343): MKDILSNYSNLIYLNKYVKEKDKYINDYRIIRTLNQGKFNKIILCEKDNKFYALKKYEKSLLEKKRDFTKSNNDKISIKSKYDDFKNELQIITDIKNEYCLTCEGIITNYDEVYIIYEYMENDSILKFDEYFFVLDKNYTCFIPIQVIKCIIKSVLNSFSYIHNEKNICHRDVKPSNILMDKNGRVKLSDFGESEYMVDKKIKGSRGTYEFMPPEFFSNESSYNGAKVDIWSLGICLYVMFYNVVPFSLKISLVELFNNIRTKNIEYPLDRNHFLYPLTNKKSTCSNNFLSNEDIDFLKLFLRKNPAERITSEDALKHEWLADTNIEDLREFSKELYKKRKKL

[8] = target: Calcium-dependent protein kinase 4 (Plasmodium falciparum (isolate 3D7)) (UniProt Q8IBS5); assay: PfCDPK4 kinase inhibitors, biochemical, TCAMS library (AID 1159588; cut-off not given, nearly all actives have IC50 up to about 0.91 µM); conditions: recombinant PfCDPK4, Kinase-Glo ATP depletion luminescence
Sequence of Calcium-dependent protein kinase 4 (Plasmodium falciparum (isolate 3D7)) (Q8IBS5 whole entry, looked up): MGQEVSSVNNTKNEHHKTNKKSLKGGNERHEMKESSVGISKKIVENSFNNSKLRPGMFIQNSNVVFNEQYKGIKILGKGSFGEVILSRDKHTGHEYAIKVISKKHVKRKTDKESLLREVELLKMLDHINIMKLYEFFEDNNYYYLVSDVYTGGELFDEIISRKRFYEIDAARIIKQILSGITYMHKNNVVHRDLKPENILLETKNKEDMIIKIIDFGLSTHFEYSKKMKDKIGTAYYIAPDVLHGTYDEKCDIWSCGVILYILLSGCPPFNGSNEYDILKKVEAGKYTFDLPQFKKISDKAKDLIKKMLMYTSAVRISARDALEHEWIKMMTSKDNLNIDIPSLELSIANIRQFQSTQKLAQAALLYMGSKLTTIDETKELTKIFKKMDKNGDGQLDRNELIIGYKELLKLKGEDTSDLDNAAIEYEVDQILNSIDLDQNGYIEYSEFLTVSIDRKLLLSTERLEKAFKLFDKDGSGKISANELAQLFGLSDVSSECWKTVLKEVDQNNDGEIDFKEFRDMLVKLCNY

Cc1cccc(-c2nc3[nH]c(=O)cc(NC(=O)C(C)C)n3n2)c1
inactive: inhibition [2] -12% | inhibition [3] 0% | outcome [5] | outcome [6] | outcome [7] | outcome [8]
active: growth inhibition [1] 93% | growth inhibition [4] 96%

CC1(C)N=C(N)N=C(N)N1OCCOc1ccc2ccccc2c1
inactive: inhibition [3] 5% | outcome [5] | outcome [6] | outcome [7] | outcome [8]
active: growth inhibition [1] 96% | inhibition [2] 70% | growth inhibition [4] 93%

C=CCOc1ccc(C2C(C(=O)OC)=C(C)NC3=C2C(=O)c2ccccc23)cc1OC (stereo not given)
inactive: inhibition [2] -4% | inhibition [3] -8% | outcome [5] | outcome [6] | outcome [7] | outcome [8]
active: growth inhibition [1] 65% | growth inhibition [4] 82%

CCNS(=O)(=O)c1ccc(Oc2ccc([N+](=O)[O-])cc2)cc1
active: growth inhibition [1] 85% | growth inhibition [4] 94%
inactive: inhibition [2] 1% | inhibition [3] 1% | outcome [5] | outcome [6] | outcome [7] | outcome [8]

O=C(NCCCCCCNCc1ccc(-c2ccccc2)cc1)Nc1ccc(Cl)c(Cl)c1
inactive: growth inhibition [1] 2% | inhibition [2] 14% | inhibition [3] -1% | outcome [5] | outcome [6] | outcome [7] | outcome [8]
active: growth inhibition [4] 90%

COc1cc(C)ccc1S(=O)(=O)N1CCCCC(c2ccc(C(F)(F)F)cc2)=N1
inactive: inhibition [2] 16% | inhibition [3] -1% | outcome [5] | outcome [6] | outcome [7] | outcome [8]
active: growth inhibition [1] 89% | growth inhibition [4] 92%

CN1CCC(N(C)C(=O)C=Cc2cn(-c3ccccc3)nc2-c2cc3ccccc3o2)CC1
inactive: growth inhibition [1] 5% | inhibition [2] 38% | inhibition [3] 2% | outcome [5] | outcome [6] | outcome [7] | outcome [8]
active: growth inhibition [4] 92%

CC1(C)N=C(N)N=C(N)N1c1ccc(Oc2ccc(Cl)cc2)c(Cl)c1
inactive: growth inhibition [1] 20% | inhibition [2] 13% | inhibition [3] -2% | outcome [5] | outcome [6] | outcome [7] | outcome [8]
active: growth inhibition [4] 97%

N#Cc1ccc(CN2CCC(Oc3ccc(NC(=O)c4ccccc4)cc3Cl)CC2)cc1
active: growth inhibition [1] 65% | growth inhibition [4] 84%
inactive: inhibition [2] 21% | inhibition [3] 1% | outcome [5] | outcome [6] | outcome [7] | outcome [8]

O=C(O)c1cccc2c(-c3ccncc3)cccc12
inactive: growth inhibition [1] 1% | inhibition [2] 29% | inhibition [3] -1% | outcome [5] | outcome [6] | outcome [7] | outcome [8]
active: growth inhibition [4] 97%

COc1ccc(-c2ccc(NC(=O)c3ccc(Cl)cc3)cc2)cc1CN(C)CCO
active: growth inhibition [4] 92%
inactive: growth inhibition [1] 43% | inhibition [2] 43% | inhibition [3] 0% | outcome [5] | outcome [6] | outcome [7] | outcome [8]

Cc1ccc(-c2cc(C(=O)Nc3ccc(S(=O)(=O)N4CCCCC4C)cc3)[nH]n2)c(O)c1 (stereo not given)
active: growth inhibition [1] 99% | growth inhibition [4] 100%
inactive: inhibition [2] 37% | inhibition [3] 0% | outcome [5] | outcome [6] | outcome [7] | outcome [8]

O=C(N[C@H]1CCN(Cc2ccc(OCCCN3CCCCC3)cc2)C1)c1cc(Cl)cc(Cl)c1
active: growth inhibition [4] 99%
inactive: growth inhibition [1] 35% | inhibition [2] 13% | inhibition [3] -1% | outcome [5] | outcome [6] | outcome [7] | outcome [8]

O=C(NCCCCN1CCC(c2ccc3c(c2OCCN2CCCC2)CCCC3)CC1)c1ccc(-c2ccc(C(F)(F)F)cc2)cc1
inactive: inhibition [2] 25% | inhibition [3] -6% | outcome [5] | outcome [6] | outcome [7] | outcome [8]
active: growth inhibition [1] 81% | growth inhibition [4] 100%

COc1ccc(Nc2ncc3c(-c4cccc(NC(=O)Cc5ccc(F)cc5)c4)c[nH]c3n2)cc1OC
inactive: inhibition [2] 21% | inhibition [3] 8% | outcome [5] | outcome [6] | outcome [7] | outcome [8]
active: growth inhibition [1] 90% | growth inhibition [4] 101%

COc1ccc2ncc(F)c([C@H](O)CN3CCC(NCc4cc5c(cn4)OCCO5)CC3)c2c1
inactive: inhibition [2] 5% | inhibition [3] 7% | outcome [5] | outcome [6] | outcome [7] | outcome [8]
active: growth inhibition [1] 97% | growth inhibition [4] 101%

O=C(Cn1c(SCc2cccc(F)c2F)cc(=O)c2ccccc21)N(Cc1ccc(-c2ccc(C(F)(F)F)cc2)cc1)C1CCN(CCO)CC1
active: growth inhibition [1] 81% | inhibition [2] 50% | growth inhibition [4] 89%
inactive: inhibition [3] 4% | outcome [5] | outcome [6] | outcome [7] | outcome [8]

COc1cc(C)c(C(O)CNC(C)CCc2ccccc2)cc1C (stereo not given)
active: growth inhibition [1] 98% | growth inhibition [4] 98%
inactive: inhibition [2] 1% | inhibition [3] -2% | outcome [5] | outcome [6] | outcome [7] | outcome [8]

COC(=O)Nc1cc(C(F)(F)F)ccc1N1CCC(CNS(=O)(=O)c2ccc(OC)cc2)CC1
inactive: inhibition [2] 13% | inhibition [3] 0% | outcome [5] | outcome [6] | outcome [7] | outcome [8]
active: growth inhibition [1] 95% | growth inhibition [4] 99%

CCCCCN1CCC(NS(=O)(=O)c2ccc(C(=O)Nc3cccc(C(F)(F)F)c3)cc2)C1 (stereo not given)
active: growth inhibition [4] 94%
inactive: growth inhibition [1] 0% | inhibition [2] 14% | inhibition [3] -9% | outcome [5] | outcome [6] | outcome [7] | outcome [8]

CC[C@@H]([C@@H](Cc1cc2ccccc2s1)C(=O)N[C@@H](CCCCNC(=O)OCc1ccccc1)C(=O)Nc1ccccn1)N(O)C=O
inactive: inhibition [2] 36% | inhibition [3] 6% | outcome [5] | outcome [6] | outcome [7] | outcome [8]
active: growth inhibition [1] 70% | growth inhibition [4] 96%

CC(C)Nc1cc(C(=O)N[C@@H](Cc2ccccc2)[C@H](O)CNC(C)(C)c2cccc(C(F)(F)F)c2)cc(N2CCCCS2(=O)=O)c1
active: growth inhibition [1] 98% | growth inhibition [4] 98%
inactive: inhibition [2] 9% | inhibition [3] 2% | outcome [5] | outcome [6] | outcome [7] | outcome [8]

O=C(NC1CCCCC1)C(c1cccs1)N(CCc1ccccc1)C(=O)c1ccco1 (stereo not given)
inactive: inhibition [2] -10% | inhibition [3] -1% | outcome [5] | outcome [6] | outcome [7] | outcome [8]
active: growth inhibition [1] 63% | growth inhibition [4] 92%

Cc1ccc2nc(C)cc(NN=Cc3cccc(F)c3)c2c1
inactive: inhibition [2] 6% | inhibition [3] -1% | outcome [5] | outcome [6] | outcome [7] | outcome [8]
active: growth inhibition [1] 99% | growth inhibition [4] 99%

C[C@@H](CNc1ccnc(Nc2ccc3[nH]c(=O)[nH]c3c2)n1)c1ccccc1
inactive: growth inhibition [1] 1% | inhibition [2] 42% | inhibition [3] -3% | outcome [5] | outcome [6] | outcome [7] | outcome [8]
active: growth inhibition [4] 100%

COc1ccccc1-c1cccc(Nc2c(Nc3ccc(Cl)cc3)c(=O)c2=O)c1
inactive: growth inhibition [1] 47% | inhibition [2] 20% | inhibition [3] 0% | outcome [5] | outcome [6] | outcome [7] | outcome [8]
active: growth inhibition [4] 81%

CCn1cc(C(=O)O)c(=O)c2cc(F)c(N3CCN(S(=O)(=O)c4ccc(N)cc4)CC3)cc21
active: growth inhibition [1] 79% | growth inhibition [4] 90%
inactive: inhibition [2] -2% | inhibition [3] 4% | outcome [5] | outcome [6] | outcome [7] | outcome [8]

COc1cccc(CN2CCCC(COC(c3ccc(F)cc3)c3ccc(F)cc3)C2)c1O (stereo not given)
inactive: inhibition [2] 24% | inhibition [3] 4% | outcome [5] | outcome [6] | outcome [7] | outcome [8]
active: growth inhibition [1] 100% | growth inhibition [4] 98%

CS(=O)(=O)c1ccc(-c2cncc(Cl)n2)cc1
active: growth inhibition [1] 95% | growth inhibition [4] 100%
inactive: inhibition [2] 8% | inhibition [3] 7% | outcome [5] | outcome [6] | outcome [7] | outcome [8]

COc1ccc(NC(=O)Nc2ccc(-c3ccccc3)cc2Cl)cc1N1CCN(C)CC1
inactive: growth inhibition [1] 30% | inhibition [2] 40% | inhibition [3] 0% | outcome [5] | outcome [6] | outcome [7] | outcome [8]
active: growth inhibition [4] 90%

O=C(Nc1ccc(Cl)cc1)Nc1ccc2c(c1)N1CCN=C1S2
inactive: inhibition [2] 15% | inhibition [3] -1% | outcome [5] | outcome [6] | outcome [7] | outcome [8]
active: growth inhibition [1] 100% | growth inhibition [4] 99%

Cc1cc2c(cc1Cl)N(C(=O)Nc1cc(F)cc(-c3cncnc3)c1)CC2
inactive: inhibition [2] -4% | inhibition [3] -6% | outcome [5] | outcome [6] | outcome [7] | outcome [8]
active: growth inhibition [1] 59% | growth inhibition [4] 96%

CN1CCC(c2ccc(NC(=O)c3ccc(-c4cccc(C(F)(F)F)c4)o3)cc2)CC1
inactive: growth inhibition [1] 23% | inhibition [2] 23% | inhibition [3] -3% | outcome [5] | outcome [6] | outcome [7] | outcome [8]
active: growth inhibition [4] 86%

CC(Cc1ccc(Cl)cc1)Nc1nc(NC2CCCC2)nc(N2CCC(C#N)(c3ccccc3)CC2)n1 (stereo not given)
active: growth inhibition [1] 95% | growth inhibition [4] 99%
inactive: inhibition [2] 15% | inhibition [3] -6% | outcome [5] | outcome [6] | outcome [7] | outcome [8]

COCCNCc1ncsc1-c1ccc2c(Nc3ccc(Oc4ccccc4)cc3)ccnc2c1
active: growth inhibition [1] 93% | growth inhibition [4] 91%
inactive: inhibition [2] 34% | inhibition [3] -7% | outcome [5] | outcome [6] | outcome [7] | outcome [8]

O=C(Nc1ccc(Cn2ncc(N3CCCNCC3)c(Cl)c2=O)cc1)Nc1cccc(Oc2ccccc2)c1
inactive: growth inhibition [1] 41% | inhibition [2] 8% | inhibition [3] -5% | outcome [5] | outcome [6] | outcome [7] | outcome [8]
active: growth inhibition [4] 81%

Cn1nccc1C(=O)NCCNCc1ccc(-c2cccc(-c3nc4ccc(F)cc4[nH]3)c2)cc1
inactive: inhibition [2] 37% | inhibition [3] -7% | outcome [5] | outcome [6] | outcome [7] | outcome [8]
active: growth inhibition [1] 98% | growth inhibition [4] 102%

O=C(C=Cc1ccc(Cl)c(Cl)c1)NCCCCCN1CCCC(CCCNC(=O)c2cccs2)C1 (stereo not given)
inactive: growth inhibition [1] 0% | inhibition [2] 24% | inhibition [3] 1% | outcome [5] | outcome [6] | outcome [7] | outcome [8]
active: growth inhibition [4] 89%

NC(N)=Nc1nc(-c2cccc(NC(=O)NCc3cccc4ccccc34)c2)cs1
inactive: growth inhibition [1] 32% | inhibition [2] 14% | inhibition [3] 5% | outcome [5] | outcome [6] | outcome [7] | outcome [8]
active: growth inhibition [4] 101%

COc1c(CNCCCCCCNCc2c(OC)c(OC)c3ccccc3c2OC)c(OC)c2ccccc2c1OC
inactive: inhibition [3] -2% | outcome [5] | outcome [6] | outcome [7] | outcome [8]
active: growth inhibition [1] 98% | inhibition [2] 100% | growth inhibition [4] 96%
